High-throughput results: PubChem BioAssay, National Center for Advancing Translational Sciences (NCATS)
Cycloheximide cs: affects cycloheximide protein synthesis inhibition readout, counter-screen; max response, %; AID 2314; cell reporter, cycloheximide protein synthesis inhibition counterscreen; 12% of 300,000 active; in the data active = max response mostly above about 13%, no sharp cut-off; inactive = mostly below about 14%; note: read at 38.3 µM for the half of the compounds with a filed dose; 0% is about no effect
FBPA Giardia inh: Giardia lamblia aldolase inhibition | purified Giardia FBPA | Potency, µM (doses to about 59.6 µM), for the others: at the top dose activity, negative = inhibition, hits mostly inhibitors | 0.71% of 290,000 active | AID 2451; note: potency is the fitted concentration of half-maximal effect; % is set by controls: 0 for no effect and ±100 for the full control effect; nearly all actives have a fitted effect of over 55% in size
Target sequence (A8B2U2 whole entry, looked up): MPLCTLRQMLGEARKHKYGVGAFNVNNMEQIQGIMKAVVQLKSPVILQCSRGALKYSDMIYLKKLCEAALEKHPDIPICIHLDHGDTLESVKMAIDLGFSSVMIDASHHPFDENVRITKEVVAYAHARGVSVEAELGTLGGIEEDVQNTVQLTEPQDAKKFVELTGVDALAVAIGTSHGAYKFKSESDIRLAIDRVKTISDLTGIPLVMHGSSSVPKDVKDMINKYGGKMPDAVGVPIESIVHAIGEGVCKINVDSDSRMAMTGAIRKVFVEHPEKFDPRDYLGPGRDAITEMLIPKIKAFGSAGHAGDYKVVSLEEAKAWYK
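Giardia FBPA (40 nM reagent) was preincubated 10 min at RT with compound (up to 57.5 uM final), then substrate plus GAPDH/TPI/NAD/arsenate coupling system with diaphorase/resazurin was added; resorufin fluorescence (525/598 nm) was read after 20 min.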
Pf growth 48h: P. falciparum growth inhibition at 48 hours (one generation); P. falciparum luciferase growth in erythrocytes, 48 h; Potency, µM (titrated, usually from 28.7 µM), inactives show top-dose activity change, negative = inhibition, usual class: inhibitors; 5.9% of 310,000 active; note: potency is the fitted concentration of half-maximal effect; % is set by controls: 0 for no effect and ±100 for the full control effect
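A one-generation exposure of luciferase-tagged malaria parasites in RPMI 1640/Albumax erythrocyte culture, 37 C and 5% CO2. Inhibition is inferred from decreased luminescence after adding detection reagent.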
Pf growth 96h: inhibits malaria parasite growth, 96 h | Potency, µM (titrated, usually from 28.7 µM), for the others: at the top dose activity change, negative = inhibition, hits mostly inhibitors | P. falciparum luciferase reporter growth, 96 h | 6.9% of 320,000 active | AID 504834; note: potency is the fitted concentration of half-maximal effect; % is set by controls: 0 for no effect and ±100 for the full control effect
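P. falciparum expressing integrated firefly luciferase grown in erythrocytes (2% hematocrit, 0.05% parasitemia final) with compounds for 96 hours at 37 C, 5% CO2. Growth inhibition read as loss of luminescence after adding luciferase detection reagent.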
Shiga toxin inh: inhibitors of Shiga toxin in Vero cells; Vero cells, Shiga toxin protein synthesis inhibition reporter; inhibition, % at 38.7 µM; 9.2% of 290,000 active; AID 2315; in the data active = inhibition mostly above about 28%, no sharp cut-off; inactive = mostly below about 43%; note: 0% is about no effect
NS1 function inh: influenza NS1 inhibition. Potency, µM (doses to about 46.1 µM), without a hit: top-dose activity, positive = more growth. 0.4% of 270,000 active. AID 2326; calls by dose curve; note: potency is the fitted concentration of half-maximal effect; actives are rising curves; nearly all actives have a fitted effect of over 50% in size
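OD600 was taken as the measure of yeast growth restored by compound in an NS1-expressing S. cerevisiae strain. Cells had been washed out of glucose medium and diluted 1:100 into galactose -URA medium, pH 6.0.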
* marks the source's active call; other numbers are inactive results; i = inactive; ? = inconclusive; / = not tested or not shown; [ ] = another dose, or the depositor's remark. An excerpt weighted towards active compounds, which were near 21% of everything screened. Unless noted, calls come from the whole dose curve; as a rule, active = well fitted curve in the direction sought with a large enough effect; inconclusive = small, poorly fitted or top-dose-only effect, or another doubt; inactive = no such curve, though single readings can be large; an effect the other way counts as inactive or inconclusive.

SMILES | Cycloheximide cs | FBPA Giardia inh | Pf growth 48h | Pf growth 96h | Shiga toxin inh | NS1 function inh
Cc1ccc(-n2nc(C)c(C3C(C#N)=C(N)OC4=C3C(=O)CCC4)c2Cl)cc1 (stereo not drawn) | -4 | 5% | -24% | -14% | -21 | -8%
N/C(=N\OC(=O)c1ccc(Cl)cc1)c1[nH]ncc1Br | 64* | 0% | 233% | 381% | 95* | -3%
O=C(CSc1ccc2ccccc2n1)Nc1ccc(N2CCOCC2)cc1 | 31* | -13% | 334% | -1% | 49* | /
CCOC(=O)c1cc2sccc2n1CC(=O)OC | 1 | -6% | 5% | / | -14 | -131%
O=C(Nc1ccc(N2CCOCC2)cc1)c1nc2ccccc2s1 | 54* | -4% | -26% | 227% | 91* | 4%
CCN1CCN(c2cc(C)c3cc(NC(=O)c4cccs4)ccc3n2)CC1 | 21* | 9% | 2.1µM* | ? | 86 | 1%
COc1ccc(NS(=O)(=O)c2cccc(C(=O)N3CCCC3)c2)cc1 | / | / | 2% | 12% | / | /
Cc1cc(C)cc(C(=O)N/N=C/c2ccoc2)c1 | 7 | / | -3% | 45% | -16 | 12%
O=C(c1cccc(C(F)(F)F)c1)C1CCCN(Cc2ccccc2O)C1 (stereo not drawn) | 5 | -1% | ? | 8.3µM* | -9 | -5%
COCCN(C(=O)COC(=O)CSc1ccc(Cl)cc1)c1c(N)n(CC(C)C)c(=O)[nH]c1=O | / | / | 9% | 10% | / | /
Cc1ccc(CC(=O)N2CCN(Cc3ccccc3)CC2)cc1 | -1 | -1% | 11% | ? | 31 | -5%
COc1ccc(CNCCC(c2ccc(F)cc2)c2ccc(OC)cc2)cc1 (stereo not drawn) | -8 | 3% | ? | ? | -17 | -17%
O=C(c1ccc(Cn2c(=S)[nH]c3ccc(Br)cc3c2=O)cc1)N1CCN(C2CCCCC2)CC1 | -8 | 2% | ? | ? | -6 | /
CCCN(CCC)S(=O)(=O)c1ccc(C(=O)NCc2n[nH]c(=S)n2-c2ccc(Cl)c(Cl)c2)cc1 | -2 | 3% | ? | -25% | -7 | /
CC(N)=O | / | 2% | / | / | / | 10%
CC(C)(C)[C@@H]1C=C(C(N)=O)O[C@H](OCc2ccc(CO)cc2)C1 | -4 | -16% | 40% | -12% | -2 | -1%
Nc1c(C(=O)OC2CCCCC2)c2nc3ccccc3nc2n1CC1CCCO1 (stereo not drawn) | -3 | -3% | ? | 13µM* | 9 | -124%
Cc1cc(/C(N)=N/OC(=O)c2ccc(Cl)cc2)no1 | 35* | 7% | 296% | i | 61* | -4%
O=C1/C(=C\c2ccccc2)C[C@@]2(O)[C@H]3Cc4ccc(O)c5c4[C@@]2(CCN3CC2CC2)[C@@H]1O5 | / | 6% | / | / | / | /
CCNc1nc(NCC)nc(N/N=C/c2ccc([N+](=O)[O-])o2)n1 | 5 | -20% | / | 4.1µM* | -2 | 4%
O=C(Nc1ccc(F)c(Cl)c1)c1cc(-c2ccco2)on1 | 16 | -4% | 75% | -2% | 62* | -9%
NC(=O)CSc1nc(C2CC2)nc2sc3c(c12)CCCC3 | 19* | 0% | 151% | ? | 47* | 6%
Cn1c(=O)n(CCCOc2ccc(Cl)cc2)c2ccccc21 | 19* | 15% | -8% | 176% | 4 | -11%
COc1ccc(CCNC(=S)NCc2ccc(Cl)c(Cl)c2)cc1OC | -3 | -6% | ? | 25% | -11 | 0%
CC(c1c(O)c2ccccc2[nH]c1=O)C1(C)CCC(O)C(C)(C)O1 (stereo not drawn) | -1 | 4% | ? | ? | -14 | 3%
SMILES | Cycloheximide cs | FBPA Giardia inh | Pf growth 48h | Pf growth 96h | Shiga toxin inh | NS1 function inh
COc1ccc(C(C(O)C(=O)c2c[nH]c3ccccc23)N2CCN(c3ccc(OC)cc3)CC2)cc1 (stereo not drawn) | 7 | -13% | 13µM* | / | 10 | -9%
CC(CC(=O)NCc1ccccc1)C1CCCO1 (stereo not drawn) | 17* | 0% | 31% | / | 26* | -3%
CCN1CCN(C(=O)CCN2C(=O)COc3ccc(C)cc32)CC1 | -4 | -1% | 12% | -21% | -7 | -3%
Cc1cc(C=C(C#N)C#N)ccc1N1CCCC1 | -1 | -8% | 6% | ? | 19 | -4%
COc1ccc(/C=C/c2nc3ccccc3n2Cc2ccccc2OC)cc1 | 69* | -15% | ? | ? | 106* | -11%
COc1ccc(NC(=O)N2CCC(C(=O)c3ccc(F)cc3)CC2)cc1 | 9 | 0% | -16% | 31% | 8 | -10%
Cc1ccc(C(CNS(=O)(=O)c2ccc(F)cc2C)N2CCN(C)CC2)cc1 (stereo not drawn) | / | / | ? | -22% | / | /
CCN1C(=O)[C@H]2[C@@H](c3ccc(C)cc3)N3C(=O)N(c4ccc(OC)cc4)C(=O)[C@@]3(C)[C@H]2C1=O | -1 | -3% | ? | ? | -3 | 7%
Cc1ccc(C2(CC(=O)O)CCOC(C)(C)C2)cc1 (stereo not drawn) | -1 | -7% | -13% | 9.3µM* | 1 | -3%
CC(=O)c1ccc(N=Nc2ccc(N(C)C)cc2)cc1 | 41* | 9% | i | 174% | 97* | /
Cc1oc(-c2ccc(Cl)cc2)nc1CSCC(=O)NC1CCN(Cc2ccccc2)CC1 | -1 | 1% | 24% | 15µM* | -4 | -5%
Cc1noc(C)c1C(=O)N1CCC2(CC1)CCN(C(c1ccccc1)c1ccccc1)CC2 | / | 0% | / | / | / | /
CN(CCCN1CCOCC1)Cc1cn(C)nc1-c1ccccc1F | -2 | 5% | 0% | 5.9µM* | -8 | -2%
CC1CCc2nc(NC(=O)Nc3ccc4c(c3)OCO4)sc2C1 (stereo not drawn) | 45* | 17% | 60% | ? | 91* | 4%
Oc1ccc2ccccc2c1CN1CCN(C/C=C/c2ccccc2)CC1 | 2 | -8% | ? | 9.3µM* | -4 | -21%
CC1(c2ccc3c(c2)OCCCO3)NC(=O)N(CC(=O)Nc2cccc(C#N)c2)C1=O (stereo not drawn) | / | / | 4% | -7% | / | /
Cc1cc(NC(=O)c2ccc(Br)c(S(=O)(=O)N3CCCC3)c2)no1 | -1 | -1% | 10µM* | / | 6 | 6%
N/C(=N\OC(=O)CCCOc1ccccc1)c1cccc([N+](=O)[O-])c1 | -3 | -3% | 10% | ? | 13 | /
COc1cc(NC(=O)c2cc(C3CC3)on2)c(OC)cc1Cl | 4 | -2% | / | -111% | 5 | 3%
COc1ccc(C(=O)NC2CC2)cc1OC1CCN(C(C)CSC)CC1 (stereo not drawn) | 9 | 5% | 17% | 5% | -7 | -9%
CCn1c(/C=C/c2ccccc2F)nc2ccccc2c1=O | 18* | 1% | 4% | ? | 12 | -17%
